# Data as given in PubChem BioAssay (Tox21).
# Records with an inconclusive call do not appear. A call without a number means that no potency is given here. Calls of active or inactive are those of the source. Calls come from the whole dose curve; as a rule, active = well fitted cell-killing curve with a large enough effect in the repeat runs; inconclusive = weak or mixed curves, or effect the other way; inactive = no such curve, though single readings can be large or run the other way.
# Experiment: qHTS assay to identify small molecule antagonists of the progesterone receptor (PR) signaling pathway - cell viability counter screen (AID 1346798); note: nearly all actives have a fitted effect of over 50% in size
# Settings: PR-UAS-bla HEK293T viability, CellTiter-Glo luminescence, 16 h; series mostly up to 92.4 µM
# Source text: National Center for Advancing Translational Sciences [NCATS]
# NIH Chemical Genomics Center [NCGC]
# U.S. Environmental Protection Agency [EPA]
# National Institutes of Environmental Health Sciences [NIEHS]
# National Toxicology Program [NTP]
# U.S. Food and Drug Administration [FDA]
# Progesterone receptor (PR), a nuclear hormone receptor, plays an important role in development, metabolic homeostasis and reproduction. It is activated by the steroid hormone progesterone. Endocrine disrupting chemicals (EDCs) and their interactions with steroid hormone receptors like PR causes disruption of normal endocrine function. To identify the compounds that inhibit PR signaling, a PR-UAS-bla GripTite cell line i.e. PR-UAS-bla HEK293T (Invitrogen, Carlsbad, CA, USA) containing a beta-lactamase reporter gene under the control of an UAS response element was used to screen Tox21 10K compound library. The cytotoxicity of the Tox21 compound library against the PR-bla cell line was tested in parallel by measuring the cell viability using CellTiter-Glo assay in the same wells.
# Tox21 Assay Protocol Summary:
# PR-UAS-bla HEK293T cells were dispensed at 3,000 cells/4 uL of assay medium containing 2% charcoal stripped FBS per well into black wall/clear-bottom 1536-well plates using a Multidrop Combi (ThermoFisher Scientific, Waltham, MA) dispenser. After the assay plates were incubated at a 37C and 5% CO2 for 4 hr, 23 nL of compounds dissolved in DMSO, positive controls or DMSO only was transferred to the assay plate by a Pintool station (Kalypsys, San Diego, CA), followed by addition of 1 uL of R5020 in assay medium using a Flying Reagent Dispenser (FRD, Aurora Discovery, San Diego, CA). The plates were incubated at 37C and 5% CO2 for 16 hr. Then 1 uL of LiveBLAzer B/G FRET substrate was added using a Flying Reagent Dispenser, the plates were incubated at room temperature for 2 hours, and fluorescence intensity was measured by an Envision plate reader (PerkinElmer, Shelton, CT). For cell viability readout that measures cytotoxicity, 4 uL/well of CellTiter-Glo reagent was added into the assay plates using a FRD. After 30 min incubation at room temperature, the luminescence intensity in the plates was measured using a ViewLux (PerkinElmer) plate reader.
# Potency is the fitted concentration of half-maximal effect.
SMILES,"activity change, negative = cytotoxicity",Potency
CCCCCCCCCCCCCCCCCO,-7.24% [at 18.9 µM] (inactive),–
C1CC(COCC2CO2)CCC1COCC1CO1 (stereo not given),–,inactive
CC(=O)O[C@@H]1C[C@@H]2CC[C@@]1(C)C2(C)C,–,inactive
C=CC(C)(CCC=C(C)C)OC(=O)/C=C/c1ccccc1 (stereo not given),–,inactive
ClC/C=C\CCl,–,inactive
CSc1c(Cl)c(Cl)c(Cl)c(Cl)c1Cl,–,inactive
C=C(C)C(=O)OCCC[Si](Cl)(Cl)Cl,–,inactive
CC(C)=CC1CC(C)CCO1 (stereo not given),–,inactive
O=C1OC(=O)c2cccc3cccc1c23,–,inactive
CCOC(=O)CN,–,inactive
O=C1OC(OC(=O)c2cccnc2Nc2cccc(C(F)(F)F)c2)c2ccccc21 (stereo not given),–,inactive
CC(C)N=C(N)/N=C(\N)Nc1ccc(Cl)cc1,–,inactive
CC1CNCC(C)O1 (stereo not given),–,inactive
Cc1occc1SSc1ccoc1C,–,inactive
Cc1nc(Nc2ncc(C(=O)Nc3c(C)cccc3Cl)s2)cc(N2CCN(CCO)CC2)n1,–,inactive
CC(C)=CCCC(C)CCOC(=O)C(C)C (stereo not given),–,inactive
Oc1ccc(-c2ccc(O)cc2)cc1,–,inactive
OCCCc1cccnc1,–,inactive
Cc1cncc(C)c1,–,inactive
C/C=C/C=N/NC(=O)c1ccncc1,–,inactive

SMILES,"activity change, negative = cytotoxicity",Potency
O=C1NC2CCCCN2C12CCN(CCCN1c3ccccc3CCc3ccc(Cl)cc31)CC2 (stereo not given),–,26.6 µM (active)
CC(NCCC(c1ccccc1)c1ccccc1)c1ccccc1 (stereo not given),–,21.1 µM (active)
CCCCCCCC(OC)OC,–,inactive
CCCCCCCCCCCCOC(=O)c1cc(O)c(O)c(O)c1,–,54.2 µM (active)
CC=O,–,32 µM (active)
CC(C)c1ccc(O)c(C(C)C)c1,–,inactive
CCN(CC)CCOc1ccc(C(O)(Cc2ccc(Cl)cc2)c2ccc(C)cc2)cc1 (stereo not given),–,26.6 µM (active)
c1ccc2c(c1)CCC2,–,inactive
CCO[Si](C)(C)OCC,–,inactive
CCCCCCOc1ccc(O)cc1,–,inactive
Cc1cc(Nc2ccc(O)cc2)ccc1N,–,inactive
CCCC(=O)OCC(COC(=O)CCC)OC(=O)CCC,–,inactive
CO[Si](CCC1CCC2OC2C1)(OC)OC (stereo not given),–,inactive
CC1=CP(=O)(c2ccccc2)CC1 (stereo not given),–,inactive
c1cc[nH]c1,–,inactive
CCCCCCCC/C=C/CCCOC(C)=O,–,inactive
COc1ccc2sc(C(=O)Nc3nnn[nH]3)c(OC(C)C)c2c1,–,inactive
CCCOc1sc(C(=O)N2CCC(c3cc(CN)ccc3F)CC2)c(C)c1Br,–,25 µM (active)
Oc1ccc(-c2ccccc2)c(Cl)c1,–,inactive
Clc1ccc(C(Cn2ccnc2)OCc2c(Cl)cccc2Cl)c(Cl)c1 (stereo not given),–,5.96 µM (active)
